According to doi:10.1101/2024.03.05.583629:

target: pT7_6His-AlfaTag-HOXD13 (human, UniProt P35453 263-343); assay: PADIT-seq; details: dsDNA, one strand shown
Sequence (P35453 263-343): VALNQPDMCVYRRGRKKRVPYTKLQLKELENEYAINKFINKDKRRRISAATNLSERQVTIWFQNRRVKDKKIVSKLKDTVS

Going from “CTCGAGGATATCAAGATCTGGCCTCGGCGTTTTATAAGGAACCTCTAGCTAGCCGACTCACTATAGGGATAATCGCCCTGAGCAAAGACC” to “CTCGAGGATATCAAGATCTGGCCTCGGCCTTTTACCAGGAACCTCTAGCTAGCCGACTCACTATAGGGATAATCGCCCTGAGCAAAGACC”, the binding signal falls from 3.26 ± 0.0829 log2FC to 0.296 ± 0.0912 log2FC.

Compared with “CTCGAGGATATCAAGATCTGGCCTCGGCCTTTTAGAAGGAACCTCTAGCTAGCCGACTCACTATAGGGATAATCGCCCTGAGCAAAGACC”, “CTCGAGGATATCAAGATCTGGCCTCGGCCTTTTAGCCGGAACCTCTAGCTAGCCGACTCACTATAGGGATAATCGCCCTGAGCAAAGACC” is lower in binding signal: 0.357 ± 0.088 log2FC for the first, -0.235 ± 0.0913 log2FC for the second.

First: CTCGAGGATATCAAGATCTGGCCTCGGCCTACTAAAAGGAACCTCTAGCTAGCCGACTCACTATAGGGATAATCGCCCTGAGCAAAGACC
Second: CTCGAGGATATCAAGATCTGGCCTCGGCGTTGTAAAAGGAACCTCTAGCTAGCCGACTCACTATAGGGATAATCGCCCTGAGCAAAGACC
The binding signal of the first is lower: 1.25 ± 0.0954 log2FC for the first, 2.39 ± 0.0772 log2FC for the second.

Compared with “CTCGAGGATATCAAGATCTGGCCTCGGCGGATTAAAAGGAACCTCTAGCTAGCCGACTCACTATAGGGATAATCGCCCTGAGCAAAGACC”, “CTCGAGGATATCAAGATCTGGCCTCGGCCTTTTACAAGGAACCTCTAGCTAGCCGACTCACTATAGGGATAATCGCCCTGAGCAAAGACC” is higher in binding signal: 1.17 ± 0.076 log2FC for the first, 3.37 ± 0.074 log2FC for the second.

Compared with “CTCGAGGATATCAAGATCTGGCCTCGGCATTTTATCCGGAACCTCTAGCTAGCCGACTCACTATAGGGATAATCGCCCTGAGCAAAGACC”, “CTCGAGGATATCAAGATCTGGCCTCGGCGTTTTAATAGGAACCTCTAGCTAGCCGACTCACTATAGGGATAATCGCCCTGAGCAAAGACC” is higher in binding signal: 1.17 ± 0.0736 log2FC for the first, 2.63 ± 0.0918 log2FC for the second.

Going from “CTCGAGGATATCAAGATCTGGCCTCGGCATTTTACGAGGAACCTCTAGCTAGCCGACTCACTATAGGGATAATCGCCCTGAGCAAAGACC” to “CTCGAGGATATCAAGATCTGGCCTCGGCTTTTTATTCGGAACCTCTAGCTAGCCGACTCACTATAGGGATAATCGCCCTGAGCAAAGACC”, the binding signal falls from 3.41 ± 0.0937 log2FC to 1.86 ± 0.0775 log2FC.

First: CTCGAGGATATCAAGATCTGGCCTCGGCCGATTAAAAGGAACCTCTAGCTAGCCGACTCACTATAGGGATAATCGCCCTGAGCAAAGACC
Second: CTCGAGGATATCAAGATCTGGCCTCGGCGTTTTAGAAGGAACCTCTAGCTAGCCGACTCACTATAGGGATAATCGCCCTGAGCAAAGACC
The binding signal of the first is higher: 1.2 ± 0.104 log2FC for the first, 0.37 ± 0.103 log2FC for the second.

Compared with “CTCGAGGATATCAAGATCTGGCCTCGGCTTTTTAAAAGGAACCTCTAGCTAGCCGACTCACTATAGGGATAATCGCCCTGAGCAAAGACC”, “CTCGAGGATATCAAGATCTGGCCTCGGCCGGATAAAAGGAACCTCTAGCTAGCCGACTCACTATAGGGATAATCGCCCTGAGCAAAGACC” is lower in binding signal: 2.52 ± 0.0678 log2FC for the first, 0.58 ± 0.0859 log2FC for the second.

Compared with “CTCGAGGATATCAAGATCTGGCCTCGGCGTTTTAAGAGGAACCTCTAGCTAGCCGACTCACTATAGGGATAATCGCCCTGAGCAAAGACC”, “CTCGAGGATATCAAGATCTGGCCTCGGCCGCCCAGCAGGAACCTCTAGCTAGCCGACTCACTATAGGGATAATCGCCCTGAGCAAAGACC” is lower in binding signal: 2.61 ± 0.088 log2FC for the first, -0.927 ± 0.127 log2FC for the second.

“CTCGAGGATATCAAGATCTGGCCTCGGCTTTTTAGCCGGAACCTCTAGCTAGCCGACTCACTATAGGGATAATCGCCCTGAGCAAAGACC” and “CTCGAGGATATCAAGATCTGGCCTCGGCTGGGTAAAAGGAACCTCTAGCTAGCCGACTCACTATAGGGATAATCGCCCTGAGCAAAGACC” are within error of each other in binding signal: -0.442 ± 0.12 log2FC for the first, -0.514 ± 0.0905 log2FC for the second.

Compared with “CTCGAGGATATCAAGATCTGGCCTCGGCGCGGTAAAAGGAACCTCTAGCTAGCCGACTCACTATAGGGATAATCGCCCTGAGCAAAGACC”, “CTCGAGGATATCAAGATCTGGCCTCGGCACTTTAAAAGGAACCTCTAGCTAGCCGACTCACTATAGGGATAATCGCCCTGAGCAAAGACC” is higher in binding signal: 0.513 ± 0.0756 log2FC for the first, 2.07 ± 0.0674 log2FC for the second.

First: CTCGAGGATATCAAGATCTGGCCTCGGCTCACCACGCGGAACCTCTAGCTAGCCGACTCACTATAGGGATAATCGCCCTGAGCAAAGACC
Second: CTCGAGGATATCAAGATCTGGCCTCGGCCTTTTATTCGGAACCTCTAGCTAGCCGACTCACTATAGGGATAATCGCCCTGAGCAAAGACC
The binding signal of the first is lower: -1.05 ± 0.123 log2FC for the first, 1.67 ± 0.077 log2FC for the second.

Going from “CTCGAGGATATCAAGATCTGGCCTCGGCGTTTTAGATGGAACCTCTAGCTAGCCGACTCACTATAGGGATAATCGCCCTGAGCAAAGACC” to “CTCGAGGATATCAAGATCTGGCCTCGGCGTTTTAGGAGGAACCTCTAGCTAGCCGACTCACTATAGGGATAATCGCCCTGAGCAAAGACC”, the binding signal rises from 0.145 ± 0.106 log2FC to 1.64 ± 0.105 log2FC.

“CTCGAGGATATCAAGATCTGGCCTCGGCTTTTTAAAGGGAACCTCTAGCTAGCCGACTCACTATAGGGATAATCGCCCTGAGCAAAGACC” and “CTCGAGGATATCAAGATCTGGCCTCGGCGTTTTATCAGGAACCTCTAGCTAGCCGACTCACTATAGGGATAATCGCCCTGAGCAAAGACC” are within error of each other in binding signal: 2.54 ± 0.0796 log2FC for the first, 2.41 ± 0.0928 log2FC for the second.
